{"source": "PubChem BioAssay (Tox21)", "note": "Inconclusive results are not listed. Entries that show only a call come without a potency. The source made the active and inactive calls. Calls come from the whole dose curve; as a rule, active = well fitted cell-killing curve with a large enough effect in the repeat runs; inconclusive = weak or mixed curves, or effect the other way; inactive = flat fitted curve, though single readings scatter."}
{"assay": "qHTS assay to identify small molecule antagonists of the estrogen receptor alpha (ER-alpha) signaling pathway using the BG1 cell line in the presence of 0.1 nM 17-beta-estradiol - cell viability counter screen (AID 1259241); note: nearly all actives have a fitted effect of over 40% in size", "conditions": "VM7Luc4E2 (BG1) viability, CellTiter-Fluor protease, 22 h, 0.1 nM estradiol agonist added; series mostly up to 92.4 µM; activity change, negative = cytotoxicity: at the top concentration", "source_text": "National Center for Advancing Translational Sciences [NCATS]\nNIH Chemical Genomics Center [NCGC]\nU.S. Environmental Protection Agency [EPA]\nNational Institutes of Environmental Health Sciences [NIEHS]\nNational Toxicology Program [NTP]\nU.S. Food and Drug Administration [FDA]\nEstrogen receptor (ER), a member of the nuclear hormone receptor plays an important role in development, metabolic homeostasis and reproduction. Two subtypes of ER, ER-alpha and ER-beta, have similar expression patterns with some uniqueness in both types. Endocrine disrupting chemicals (EDCs) and their interactions with steroid hormone receptors like ER causes disruption of normal endocrine function. Therefore, it is important to understand the effect of environmental chemicals in ER signaling pathway. For identifying ER antagonists, VM7Luc4E2 cell line was used to screen against Tox21 compound libraries.\nVM7Luc4E2 cell line (provided by Denison MS, University of California) endogenously express full-length ER-alpha and is stably transfected with a plasmid containing four estrogen responsive elements (ERE) upstream of a luciferase reporter gene. The current screening for identification of ER-alpha inhibitors against Tox21 compound libraries used lower concentration (0.1 nM) of 17beta-Estradiol as a stimulator. The cytotoxicity of the Tox21 compound libraries against VM7Luc4E2 cell line was tested by measuring live-cell protease activity using CellTiter-Fluor assay in the same wells.\nTox21 Assay Protocol Summary:\nVM7Luc4E2 cells were cultured in phenol red free assay medium containing 10% charcoal stripped FBS for 5 days prior to the assay. The cells were dispensed at 4,000 cells/well in 4 uL of assay medium into white wall/solid-bottom 1536-well plates (Corning Life Sciences, Corning, NY) using a Multidrop Combi (ThermoFisher Scientific, Waltham, MA) dispenser. After the assay plates were incubated at 37C and 5% CO2 for 24 hr, 23 nL of compounds dissolved in DMSO, positive controls or DMSO only was transferred to the assay plates by a Pintool station (Kalypsys, San Diego, CA). The transfer of compounds was followed by the addition of 1 uL of 0.1 nM (final concentration) agonist (17beta-Estradiol)/assay medium using a Flying Reagent Dispenser (FRD, Aurora Discovery, San Diego, CA). The plates were incubated at 37C and 5% CO2 for 22 hr. For cytotoxicity assay, 1 uL of CellTiter-Fluor reagent (Promega Corporation, Madison, WI) was added to each well using the FRD and after 30 min incubation at 37C and 5% CO2, The fluorescence intensity was measured using ViewLux plate reader (PerkinElmer, Shelton, CT)."}
{"molecule": "CCCC[n+]1ccccc1", "Potency": "inactive"}
{"molecule": "C=CCOC(Cn1ccnc1)c1ccc(Cl)cc1Cl", "note": "(stereo not given)", "activity change, negative = cytotoxicity": "-6.73% [at 42.5 µM] (inactive)"}
{"molecule": "CCCCCCCCn1cc[n+](C)c1", "Potency": "inactive"}
{"molecule": "O=[N+]([O-])O", "Potency": "inactive"}
{"molecule": "CC(=O)O", "Potency": "inactive"}
{"molecule": "CCCCCCCCCCCCn1cc[n+](C)c1", "Potency": "inactive"}
{"molecule": "COP(=O)(OC)C(O)C(Cl)(Cl)Cl", "note": "(stereo not given)", "Potency": "inactive"}
{"molecule": "C1CCC(NC2CCCCC2)CC1", "Potency": "inactive"}
{"molecule": "O=C(O)c1ccccc1O", "Potency": "inactive"}
{"molecule": "CCCC[N+]1(C)CCCCC1", "Potency": "inactive"}
{"molecule": "CCCCCC[n+]1ccccc1", "Potency": "inactive"}
{"molecule": "O=[N+]([O-])c1ccccc1O", "Potency": "inactive"}
{"molecule": "CCCCCCCCCCn1cc[n+](C)c1", "Potency": "inactive"}
{"molecule": "CCCCn1cc[n+](C)c1", "Potency": "inactive"}
{"molecule": "CCC(=O)C(CC(C)N(C)C)(c1ccccc1)c1ccccc1", "note": "(stereo not given)", "Potency": "inactive"}
{"molecule": "CCC[N+]1(C)CCCCC1", "Potency": "inactive"}
{"molecule": "O=C(O)C(Cl)Cl", "Potency": "inactive"}
{"molecule": "OCCOc1ccccc1", "Potency": "inactive"}
{"molecule": "Cc1cc(Cl)ccc1N", "Potency": "inactive"}
{"molecule": "CCC[N+]1(C)CCCC1", "Potency": "inactive"}
{"molecule": "O=C(O)CCl", "Potency": "inactive"}
{"molecule": "COc1ccc(N)cc1", "Potency": "inactive"}
{"molecule": "CCCCCCn1cc[n+](C)c1", "Potency": "inactive"}
{"molecule": "CNC", "Potency": "inactive"}
{"molecule": "N#CS", "Potency": "inactive"}
{"molecule": "COc1ccccc1N", "Potency": "inactive"}
{"molecule": "O=c1[nH]c(=O)n(Cl)c(=O)n1Cl", "Potency": "inactive"}
{"molecule": "CCn1cc[n+](C)c1C", "Potency": "inactive"}
{"molecule": "O=c1nc(O)n(Cl)c(=O)n1Cl", "Potency": "inactive"}
{"molecule": "Cc1cc(-c2ccc(N)c(C)c2)ccc1N", "Potency": "inactive"}
{"molecule": "Cc1cc(Cl)ccc1OCC(=O)O", "Potency": "inactive"}
{"molecule": "CCCC[n+]1cccc(C)c1", "Potency": "inactive"}
{"molecule": "Nc1ccc(-c2ccc(N)c(Cl)c2)cc1Cl", "Potency": "inactive"}
{"molecule": "Oc1ccccc1-c1ccccc1", "Potency": "inactive"}
{"molecule": "O=P1(N(CCCl)CCCl)NCCCO1", "note": "(stereo not given)", "Potency": "inactive"}
{"molecule": "CCCC[n+]1ccccc1C", "Potency": "inactive"}
{"molecule": "CC[N+](CC)(CC)CC", "Potency": "inactive"}
{"molecule": "C[N+](C)(C)Cc1ccccc1", "Potency": "inactive"}
{"molecule": "CCCCCCCCCCCCOS(=O)(=O)O", "Potency": "inactive"}
{"molecule": "COP(=O)(OC)OC=C(Cl)Cl", "Potency": "inactive"}
